# Screening data as filed in PubChem.
# HT1080-NT tox: kills 2HG-producing HT-1080-NT fibrosarcoma cells. 360,000 tested, 1.6% active. Potency, µM (doses to about 46.1 µM), inactives show at the top dose activity, negative = less viability, hits mostly cytotoxic. HT-1080-NT fibrosarcoma viability, CellTiter-Glo ATP luminescence, 48 h. AID 686970;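 also: NT is the 2HG producing partner of a matched IDH1 knockdown line; potency is read from the fitted curve at half-maximal effect; 0% = DMSO-treated cells and -100% = media-only wells without cells; nearly all actives have a fitted effect of over 55% in size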
#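 HT-1080-NT fibrosarcoma cells (2HG-overproducing), 750 cells/well in RPMI with 5% FBS, dosed after 2 h and incubated 48 h at 37C. CellTiter-Glo luminescence normalized to DMSO and no-cell wells; concentration-response curves fitted and classed.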
# TDP1 cell noCPT: qHTS for Inhibitors of human tyrosyl-DNA phosphodiesterase 1 (TDP1): qHTS in cells in absence of CPT | Potency, µM (titrated, usually from 46.2 µM), without a hit: at the top dose activity change, negative = growth inhibition, actives largely listed as inhibitors | 420,000 tested, 15% active | DT40 Tdp1-/- hTDP1 cells, no CPT, ATP luminescence, 48 h; also: potency is read from the fitted curve at half-maximal effect; nearly all actives have a fitted effect of over 55% in size
#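 Growth kinetics read by CellTiter-Glo luminescence after ≥48 hr at 37 °C. Cells: DT40 Tdp1-/- stably carrying human TDP1, 400 per well, compound exposure in the absence of CPT (DMSO vehicle).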
# HT1080 IDH1KD tx: kills HT-1080 cells with IDH1 knockdown | 360,000 tested, 2% active | Potency, µM (top dose mostly 46.1 µM), inactives show at the highest dose activity, negative = toxicity, hits mostly cytotoxic | AID 686971 | HT-1080 IDH1 knockdown viability, ATP luminescence, 48 h;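 also: potency is read from the fitted curve at half-maximal effect; 0% = DMSO wells and -100% = cell-free medium wells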
#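 % activity derives from luminescence (CellTiter-Glo), normalised to DMSO and no-cell wells. HT-1080-IDH1KD cells, 750/well, had 48 h compound exposure at 37 °C.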
# IL-1B inflam inh: inhibitors of inflammasome signaling (IL-1 beta secretion) | 360,000 tested, 4.7% active | AID 743279 | activity change, % at 57.5 µM | THP-1 LPS/ATP IL-1B secretion, AlphaLISA, 16 h; stronger effect = lower value; in the data active = activity change below about -50%; inconclusive = mostly about -30% to -49%
#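 THP-1 cells pretreated 1 hr with compounds (up to 57.5 uM final), then stimulated with LPS (250 ng/mL final) plus ATP (1.25 mM final); secreted IL-1B measured by AlphaLISA after 16 hr, decreased signal indicating inhibition.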
# TDP1 cell CPT: DT40-hTDP1 cell growth loss with CPT; chicken DT40 Tdp1-/-;hTDP1 cells + 20 nM CPT, ATP luminescence, 48 h; Potency, µM (titrated, usually from 46.2 µM), without a hit: at the top dose activity change, negative = growth inhibition, most hits filed as inhibitors; 420,000 tested, 12% active; also: potency is read from the fitted curve at half-maximal effect; nearly all actives have a fitted effect of over 55% in size
#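 Chicken DT40 Tdp1-/- cells complemented with human TDP1, 400 cells/well, exposed to compounds plus 20 nM camptothecin for at least 48 h at 37 C; viability read as ATP content by CellTiter-Glo luminescence.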
# Numbers without * were called inactive; ? = inconclusive; nt = no result shown. Only some compounds are listed: those with a hit (about 19% of all), similar ones and a draw of the others. Unless noted, calls follow the shape of the dose curve; as a rule, active = well fitted curve in the direction sought with a large enough effect; inconclusive = small, poorly fitted or top-dose-only effect, or another doubt; inactive = no such curve, though single readings can be large; an effect the other way counts as inactive or inconclusive. Unless noted, % is scaled to controls: 0 for no effect and ±100 for the full control effect.
SMILES,HT1080-NT tox,TDP1 cell noCPT,HT1080 IDH1KD tx,IL-1B inflam inh,TDP1 cell CPT
O=c1[nH]c(N2CCN(c3ccccc3)CC2)nc2c1CCCC2,3%,23µM*,3%,-15,?
CCCc1nc2ccccc2c(C(=O)OCC(=O)N2CCc3ccccc32)c1CC,1%,12µM*,-16%,13,18µM*
O=C(NCCCN1CCCCC1)c1ccc2c(c1)sc1nc(-c3ccc(F)cc3)cn12,nt,2.3µM*,nt,nt,4.1µM*
CN1CC2(Cc3c1ccc1ccccc31)C(=O)OC(C)(C)OC2=O,23µM*,?,?,0,?
COC(=O)c1c(NC(=O)c2ccccc2)sc(C(=O)c2ccccc2)c1C,?,15µM*,?,20,16µM*
O=C(NC(c1ccc(Cl)cc1)c1ccsc1)C1CCN(CCOc2ccc(Cl)cc2)CC1 (stereo not given),?,?,?,-68*,?
CC(C)(C)c1ccc(CC(=O)N2CCC2(C)C(=O)Nc2cccc3ccccc23)cc1 (stereo not given),?,?,?,12,?
CCCCCN(C(=O)CCC(=O)OC(C)C(=O)Nc1cccc(C#N)c1)c1c(N)n(CCCC)c(=O)[nH]c1=O (stereo not given),0%,1%,-6%,-8,-3%
COCCn1c(-c2ccccc2)nc2oc3cc(OC)ccc3c(=O)c2c1=O,4%,-13%,21%,1,-11%
COc1ccc(NS(=O)(=O)c2cc(C(=O)N3CCN(C/C=C/c4ccccc4)CC3)ccc2C)cc1,-8%,?,-12%,?,?
CC(=O)NC12CC3CC(C1)CC(C(=O)Nc1nc4ccc(F)cc4s1)(C3)C2,-18%,26µM*,?,?,?
O=C(Oc1oc(-c2ccco2)nc1C=Nc1ccccc1)c1ccco1,-1%,4.6µM*,-19%,?,3.7µM*
COc1ccc(N2CCN(c3cc(C)nc4nc(-c5ccc(C)cc5)nn34)CC2)cc1,nt,-3%,nt,nt,-1%
Cc1sc(NC(=O)c2ccco2)c(CN2CCN(c3ccc(F)cc3)CC2)c1C,-2%,12µM*,-13%,-3,21µM*
COc1ccc(C(=O)O)cc1S(=O)(=O)NCc1ccccn1,22%,-10%,25%,-1,-3%
COc1ccc(N2CCN(C(=O)Cc3coc4ccc(C)cc34)CC2)cc1,nt,?,nt,nt,18µM*
COc1ccc(-c2noc(CN(C(=O)c3ccc(OC(C)=O)cc3)C(C)C)n2)cc1OC,-11%,-18%,0%,0,-2%
CC(=O)NC(Cc1cccc(C)c1)C(=O)NC1CCN(S(=O)(=O)c2ccccc2)CC1 (stereo not given),5%,-2%,2%,-1,11%
COc1ccccc1C(=O)NCCC(=O)Nc1ccc(OC(F)(F)F)cc1,-4%,?,-11%,-1,-30%
CCOc1ccc(N2C(=O)CC(Sc3ncccn3)C2=O)cc1 (stereo not given),15%,?,22%,8,18µM*
NS(=O)(=O)c1ccc(NC(=O)COC(=O)C2(c3ccccc3F)CCCC2)cc1,-1%,?,-13%,-62*,?
O=c1oc2ccc(Cl)cc2cc1-c1nnc(Nc2cccc(C(F)(F)F)c2)s1,-3%,2.6µM*,8%,-7,?
COc1cccc(C2NC(=S)NC(C)=C2C(=O)c2ccccc2)c1OC (stereo not given),2.3µM*,10µM*,1.5µM*,58,?
COc1ccc(S(=O)(=O)N2CCCC(C(=O)N3CCCCCC3)C2)cc1 (stereo not given),9%,18µM*,10%,5,?
O=C(NCC1CC1)c1cc(-c2ccccc2)nn1CC1CC(c2cccnc2)=NO1 (stereo not given),29%,-2%,3%,-1,-17%
SMILES,HT1080-NT tox,TDP1 cell noCPT,HT1080 IDH1KD tx,IL-1B inflam inh,TDP1 cell CPT
CC(C)CCNC(=O)CCn1nc(-c2ccc(Cl)cc2)ccc1=O,9%,-5%,14%,-22,-12%
COCCNC(=O)CSc1nc2scc(-c3ccccc3)c2c(=O)[nH]1,4%,-15%,-5%,-2,-1%
Cc1cc(Cl)ccc1OC(C)C(=O)NCCCn1ccnc1 (stereo not given),7%,-19%,-2%,-9,6%
Cc1ccc(NC(=O)CN2C(=O)NC(C)(C)C2=O)cc1S(=O)(=O)N1CCCCCC1,4%,-13%,3%,1,-9%
COc1ccccc1CNc1nc2cc(-c3sccc3C)sc2c(=O)n1C,14%,16µM*,-1%,-9,18µM*
S=c1nc[nH]c2c1cnn2Cc1ccccc1,-1%,3.7µM*,-5%,35,10µM*
CC1(C(=O)NCc2ccc(C(F)(F)F)cc2)CCN1Cc1c(F)cccc1F (stereo not given),-5%,?,0%,4,16µM*
c1ccc2c(c1)CC(CN1CCNCC1)O2 (stereo not given),-2%,-21%,-6%,-11,?
C/C(=N\NC(=O)c1nn(C)c(C)c1Br)c1cccc(NC(=O)c2ccc(F)cc2)c1,1%,16µM*,9%,0,?
CCCCCCCCCN(CCCCCCCCC)c1ccc(/C=C/c2ccnc3ccccc23)cc1,nt,5%,nt,nt,1%
CCCCCc1c(-c2ccccc2OC)ncn1CCc1ccccc1OC,16µM*,5.2µM*,16µM*,-95*,5.2µM*
COc1ccccc1-c1cccc([C@@H]2C[C@H]3[C@H](CON3C)CN2Cc2ccccc2)c1,-16%,21µM*,-17%,-2,?
C/C(=N\Nc1nc(N2CCOCC2)nc(N2CCOCC2)n1)c1cccc([N+](=O)[O-])c1,1%,-17%,5%,-3,4%
Clc1ccc(NCn2cncn2)nc1,-2%,-7%,11%,-13,23µM*
O=Cc1ccc(CS)cc1,nt,-21%,nt,nt,-5%
COc1cc(OC)cc(C2=Cc3ccccc3C(CC(C)=O)N2c2ccc(C#CC3(N)CCCCC3)cc2)c1 (stereo not given),15µM*,?,13µM*,-19,?
Cc1cccc(N(CC(=O)NC2CCCCC2)C(=O)CCCC(=O)Nc2ccccn2)c1C,-3%,-23%,-1%,-15,4%
CCOC(=O)c1ccc(N2CCN(c3ccccc3F)CC2)c(NC(=O)Nc2ccccc2)c1,1%,16µM*,-1%,23,16µM*
NC(CSC(c1ccccc1)(c1ccccc1)c1ccc2c(c1)OCO2)C(=O)O (stereo not given),12µM*,7.3µM*,18µM*,18,?
CC(c1ccco1)N(C(=O)c1ccc(Cl)c([N+](=O)[O-])c1)c1ccccn1 (stereo not given),-5%,21µM*,-10%,-14,21µM*
COC(=O)C1=CN(c2ccc(F)cc2)C(N)=C(C#N)C1c1ccccc1 (stereo not given),-27%,21µM*,?,0,?
COc1cccc(C2=Cc3ccc(F)cc3C(CC(C)=O)N2c2ccc(C#CC3(O)CCCCC3)cc2)c1 (stereo not given),?,?,?,-18,?
COc1ccc(CCNC(=O)c2ccccc2NC(=O)CN2CCN(c3ccccc3O)CC2)cc1,-11%,10µM*,-14%,-29,?
